Drawing on ChEMBL document CHEMBL2218924, “A broad activity screen in support of a chemogenomic map for kinase signalling research and drug discovery” (Biochem J, 2013), this text covers residual activity for six compounds.

Test [1] addresses BDNF/NT-3 growth factors receptor (Homo sapiens) (UniProt Q16620). To be noted: at 10 µM.
Test [2] addresses T1, Tyrosine-protein kinase TXK (Homo sapiens) (UniProt P42681).
T1 sequence (whole entry): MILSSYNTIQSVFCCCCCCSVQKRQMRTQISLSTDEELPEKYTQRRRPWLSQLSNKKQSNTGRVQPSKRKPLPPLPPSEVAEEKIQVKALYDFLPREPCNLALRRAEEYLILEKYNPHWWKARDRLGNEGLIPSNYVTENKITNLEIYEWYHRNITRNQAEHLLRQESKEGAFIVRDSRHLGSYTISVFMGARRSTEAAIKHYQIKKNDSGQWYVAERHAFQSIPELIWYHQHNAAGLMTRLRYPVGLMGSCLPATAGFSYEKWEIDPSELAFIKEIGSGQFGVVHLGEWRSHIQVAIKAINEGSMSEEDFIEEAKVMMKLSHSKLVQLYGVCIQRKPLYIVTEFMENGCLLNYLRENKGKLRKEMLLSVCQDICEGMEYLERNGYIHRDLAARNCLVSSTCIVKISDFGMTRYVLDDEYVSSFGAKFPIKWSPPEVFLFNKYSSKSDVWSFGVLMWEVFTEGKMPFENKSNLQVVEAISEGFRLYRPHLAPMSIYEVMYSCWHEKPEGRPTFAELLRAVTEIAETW
To be noted: at 1 µM.

In test [3] the target is T1, Tyrosine-protein kinase TXK (Homo sapiens). To be noted: at 10 µM.
In test [4] the target is T2, Serine/threonine-protein kinase ULK2 (Homo sapiens) (UniProt Q8IYT8).
T2 sequence (whole entry): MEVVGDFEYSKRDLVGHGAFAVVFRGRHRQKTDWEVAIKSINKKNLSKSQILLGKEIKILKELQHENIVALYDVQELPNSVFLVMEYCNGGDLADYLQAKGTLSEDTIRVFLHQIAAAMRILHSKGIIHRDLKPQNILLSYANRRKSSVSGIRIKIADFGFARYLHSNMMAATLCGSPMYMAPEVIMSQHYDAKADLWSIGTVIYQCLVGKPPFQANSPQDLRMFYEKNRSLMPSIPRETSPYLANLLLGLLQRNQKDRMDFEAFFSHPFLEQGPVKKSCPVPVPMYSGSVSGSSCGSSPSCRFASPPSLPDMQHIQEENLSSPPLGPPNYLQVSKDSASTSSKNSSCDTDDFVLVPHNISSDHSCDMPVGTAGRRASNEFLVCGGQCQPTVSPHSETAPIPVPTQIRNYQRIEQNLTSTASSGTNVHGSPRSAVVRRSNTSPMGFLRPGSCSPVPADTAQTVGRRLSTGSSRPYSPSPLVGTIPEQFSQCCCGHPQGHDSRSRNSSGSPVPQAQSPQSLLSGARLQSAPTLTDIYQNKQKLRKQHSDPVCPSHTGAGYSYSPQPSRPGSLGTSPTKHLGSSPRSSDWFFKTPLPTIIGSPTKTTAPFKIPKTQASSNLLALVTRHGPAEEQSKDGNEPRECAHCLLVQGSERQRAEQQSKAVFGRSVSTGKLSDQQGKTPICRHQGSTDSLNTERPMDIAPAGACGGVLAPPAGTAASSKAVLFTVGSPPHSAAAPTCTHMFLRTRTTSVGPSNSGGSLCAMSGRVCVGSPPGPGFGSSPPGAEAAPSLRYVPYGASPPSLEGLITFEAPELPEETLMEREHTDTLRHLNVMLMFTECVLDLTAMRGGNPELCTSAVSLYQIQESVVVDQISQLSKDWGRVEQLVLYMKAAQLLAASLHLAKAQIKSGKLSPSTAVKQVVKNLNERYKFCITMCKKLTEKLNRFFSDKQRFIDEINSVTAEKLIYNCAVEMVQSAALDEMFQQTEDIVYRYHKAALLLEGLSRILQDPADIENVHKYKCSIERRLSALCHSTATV
As to conditions: at 1 µM.

Test [5] has as its target T2, Serine/threonine-protein kinase ULK2 (Homo sapiens). To be noted: at 10 µM.
For test [6], the target named is T3, Serine/threonine-protein kinase ULK3 (Homo sapiens) (UniProt Q6PHR2).
T3 sequence (whole entry): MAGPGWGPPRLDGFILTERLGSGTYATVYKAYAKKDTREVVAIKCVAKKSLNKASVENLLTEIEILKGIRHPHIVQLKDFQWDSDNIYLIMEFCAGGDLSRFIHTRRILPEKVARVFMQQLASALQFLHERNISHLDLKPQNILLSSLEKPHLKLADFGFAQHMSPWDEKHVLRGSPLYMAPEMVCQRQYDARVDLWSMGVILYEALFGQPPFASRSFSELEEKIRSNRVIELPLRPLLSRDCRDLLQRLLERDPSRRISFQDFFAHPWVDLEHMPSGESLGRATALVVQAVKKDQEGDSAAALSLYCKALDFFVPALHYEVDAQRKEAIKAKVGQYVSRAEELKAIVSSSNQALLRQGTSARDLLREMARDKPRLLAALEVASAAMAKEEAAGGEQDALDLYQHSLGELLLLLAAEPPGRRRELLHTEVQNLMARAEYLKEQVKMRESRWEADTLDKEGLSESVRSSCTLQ
As to conditions: at 1 µM.

Test [7] deals with T3, Serine/threonine-protein kinase ULK3 (Homo sapiens). To be noted: at 10 µM.
Test [8] addresses Serine/threonine-protein kinase VRK2 (Homo sapiens) (UniProt Q86Y07). To be noted: at 1 µM.
The target is the same in test [9]. To be noted: at 10 µM.
Test [10] concerns the target Serine/threonine-protein kinase WNK2 (Homo sapiens) (UniProt Q9Y3S1). As to conditions: at 1 µM.
The target is the same in test [11]. As to conditions: at 10 µM.
In test [12] the target is Serine/threonine-protein kinase WNK3 (Homo sapiens) (UniProt Q9BYP7). As to conditions: at 1 µM.
For test [13] the target is unchanged. To be noted: at 10 µM.
The target of test [14] is Tyrosine-protein kinase Yes (Homo sapiens) (UniProt P07947). To be noted: at 1 µM.
For test [15] the target is unchanged. As to conditions: at 10 µM.
The target in test [16] is T4, Tyrosine-protein kinase ZAP-70 (Homo sapiens) (UniProt P43403).
T4 sequence (whole entry): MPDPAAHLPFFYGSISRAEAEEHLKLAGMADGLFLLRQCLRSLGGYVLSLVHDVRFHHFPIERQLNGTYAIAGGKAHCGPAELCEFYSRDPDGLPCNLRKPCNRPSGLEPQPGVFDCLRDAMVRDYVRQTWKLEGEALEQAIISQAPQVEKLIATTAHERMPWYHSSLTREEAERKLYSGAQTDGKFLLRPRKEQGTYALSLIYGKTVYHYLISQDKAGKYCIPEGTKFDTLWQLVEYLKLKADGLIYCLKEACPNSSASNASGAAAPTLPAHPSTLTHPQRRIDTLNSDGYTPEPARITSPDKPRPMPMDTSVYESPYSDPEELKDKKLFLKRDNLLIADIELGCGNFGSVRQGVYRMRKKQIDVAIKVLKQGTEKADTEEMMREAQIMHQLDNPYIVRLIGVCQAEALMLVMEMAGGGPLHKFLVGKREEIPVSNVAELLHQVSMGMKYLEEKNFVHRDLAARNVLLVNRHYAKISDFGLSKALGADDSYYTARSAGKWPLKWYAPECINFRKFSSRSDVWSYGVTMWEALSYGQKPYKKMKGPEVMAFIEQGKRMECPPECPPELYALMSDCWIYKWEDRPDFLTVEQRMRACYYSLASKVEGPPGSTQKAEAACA
To be noted: at 1 µM.

The target of test [17] is Death-associated protein kinase 3 (Homo sapiens) (UniProt O43293). To be noted: at 1 µM.
For test [18] the target is unchanged. As to conditions: at 10 µM.
Test [19] deals with RAF proto-oncogene serine/threonine-protein kinase (Homo sapiens) (UniProt P04049). To be noted: at 1 µM.
The target is the same in test [20]. To be noted: at 10 µM.

Sequence of Death-associated protein kinase 3 (Homo sapiens) (O43293 whole entry, looked up): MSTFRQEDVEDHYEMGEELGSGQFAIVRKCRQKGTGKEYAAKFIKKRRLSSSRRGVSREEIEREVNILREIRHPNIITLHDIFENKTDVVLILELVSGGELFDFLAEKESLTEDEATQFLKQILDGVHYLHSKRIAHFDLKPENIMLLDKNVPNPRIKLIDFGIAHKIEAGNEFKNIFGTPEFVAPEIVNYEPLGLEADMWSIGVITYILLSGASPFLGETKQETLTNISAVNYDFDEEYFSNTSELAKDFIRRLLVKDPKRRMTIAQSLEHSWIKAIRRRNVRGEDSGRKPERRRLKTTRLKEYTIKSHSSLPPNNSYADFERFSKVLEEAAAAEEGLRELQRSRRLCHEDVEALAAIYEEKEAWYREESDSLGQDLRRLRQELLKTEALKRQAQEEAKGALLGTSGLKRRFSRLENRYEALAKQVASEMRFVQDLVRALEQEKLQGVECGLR
Sequence of BDNF/NT-3 growth factors receptor (Homo sapiens) (Q16620 32-822 limits assumed): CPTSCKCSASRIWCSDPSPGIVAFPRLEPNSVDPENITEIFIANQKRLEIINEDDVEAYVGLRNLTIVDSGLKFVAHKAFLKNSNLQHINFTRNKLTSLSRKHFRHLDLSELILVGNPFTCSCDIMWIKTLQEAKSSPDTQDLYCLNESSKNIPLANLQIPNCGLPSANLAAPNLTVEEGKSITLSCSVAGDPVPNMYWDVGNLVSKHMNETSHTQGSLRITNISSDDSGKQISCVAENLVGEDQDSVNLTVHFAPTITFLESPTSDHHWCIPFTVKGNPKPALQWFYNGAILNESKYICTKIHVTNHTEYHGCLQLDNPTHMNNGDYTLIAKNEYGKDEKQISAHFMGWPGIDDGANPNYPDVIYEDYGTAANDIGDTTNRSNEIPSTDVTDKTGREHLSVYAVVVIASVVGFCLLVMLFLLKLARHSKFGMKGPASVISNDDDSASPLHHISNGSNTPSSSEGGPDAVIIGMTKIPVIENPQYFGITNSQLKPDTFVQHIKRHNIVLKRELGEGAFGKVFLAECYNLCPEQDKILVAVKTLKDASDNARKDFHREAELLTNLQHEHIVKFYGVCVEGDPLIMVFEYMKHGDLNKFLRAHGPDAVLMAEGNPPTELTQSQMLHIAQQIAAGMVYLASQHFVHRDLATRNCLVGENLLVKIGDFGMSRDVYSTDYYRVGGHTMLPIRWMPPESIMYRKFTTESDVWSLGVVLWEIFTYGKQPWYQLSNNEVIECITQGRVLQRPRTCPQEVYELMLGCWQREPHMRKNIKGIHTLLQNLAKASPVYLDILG
Sequence of Serine/threonine-protein kinase VRK2 (Homo sapiens) (Q86Y07 whole entry): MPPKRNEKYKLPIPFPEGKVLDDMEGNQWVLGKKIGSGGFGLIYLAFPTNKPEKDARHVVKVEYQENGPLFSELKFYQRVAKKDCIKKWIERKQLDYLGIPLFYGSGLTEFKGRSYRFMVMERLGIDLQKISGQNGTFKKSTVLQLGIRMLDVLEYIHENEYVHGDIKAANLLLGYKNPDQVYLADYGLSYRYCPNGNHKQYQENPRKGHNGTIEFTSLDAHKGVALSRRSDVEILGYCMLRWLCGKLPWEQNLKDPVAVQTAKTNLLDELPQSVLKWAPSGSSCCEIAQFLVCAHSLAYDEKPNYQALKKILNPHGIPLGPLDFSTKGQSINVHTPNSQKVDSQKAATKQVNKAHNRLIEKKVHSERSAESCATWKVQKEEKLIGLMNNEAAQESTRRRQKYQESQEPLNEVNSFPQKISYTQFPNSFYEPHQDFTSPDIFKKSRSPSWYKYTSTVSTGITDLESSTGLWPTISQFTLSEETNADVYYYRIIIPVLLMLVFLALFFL
Sequence of Tyrosine-protein kinase Yes (Homo sapiens) (P07947 2-543 limits assumed): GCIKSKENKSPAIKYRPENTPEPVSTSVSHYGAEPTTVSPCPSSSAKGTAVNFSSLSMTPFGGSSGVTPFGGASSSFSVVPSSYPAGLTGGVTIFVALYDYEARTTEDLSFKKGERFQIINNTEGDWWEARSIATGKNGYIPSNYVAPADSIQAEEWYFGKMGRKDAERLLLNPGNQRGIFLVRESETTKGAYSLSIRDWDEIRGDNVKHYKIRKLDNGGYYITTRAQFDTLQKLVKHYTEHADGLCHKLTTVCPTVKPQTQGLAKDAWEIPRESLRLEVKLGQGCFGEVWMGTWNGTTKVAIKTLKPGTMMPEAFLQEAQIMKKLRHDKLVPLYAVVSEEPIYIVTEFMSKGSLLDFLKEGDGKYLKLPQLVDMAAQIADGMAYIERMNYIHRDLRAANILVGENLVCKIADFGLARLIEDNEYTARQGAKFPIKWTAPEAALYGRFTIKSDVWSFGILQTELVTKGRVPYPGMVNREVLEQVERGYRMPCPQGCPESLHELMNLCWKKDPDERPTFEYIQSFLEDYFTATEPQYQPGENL
Sequence of Serine/threonine-protein kinase WNK2 (Homo sapiens) (Q9Y3S1 whole entry): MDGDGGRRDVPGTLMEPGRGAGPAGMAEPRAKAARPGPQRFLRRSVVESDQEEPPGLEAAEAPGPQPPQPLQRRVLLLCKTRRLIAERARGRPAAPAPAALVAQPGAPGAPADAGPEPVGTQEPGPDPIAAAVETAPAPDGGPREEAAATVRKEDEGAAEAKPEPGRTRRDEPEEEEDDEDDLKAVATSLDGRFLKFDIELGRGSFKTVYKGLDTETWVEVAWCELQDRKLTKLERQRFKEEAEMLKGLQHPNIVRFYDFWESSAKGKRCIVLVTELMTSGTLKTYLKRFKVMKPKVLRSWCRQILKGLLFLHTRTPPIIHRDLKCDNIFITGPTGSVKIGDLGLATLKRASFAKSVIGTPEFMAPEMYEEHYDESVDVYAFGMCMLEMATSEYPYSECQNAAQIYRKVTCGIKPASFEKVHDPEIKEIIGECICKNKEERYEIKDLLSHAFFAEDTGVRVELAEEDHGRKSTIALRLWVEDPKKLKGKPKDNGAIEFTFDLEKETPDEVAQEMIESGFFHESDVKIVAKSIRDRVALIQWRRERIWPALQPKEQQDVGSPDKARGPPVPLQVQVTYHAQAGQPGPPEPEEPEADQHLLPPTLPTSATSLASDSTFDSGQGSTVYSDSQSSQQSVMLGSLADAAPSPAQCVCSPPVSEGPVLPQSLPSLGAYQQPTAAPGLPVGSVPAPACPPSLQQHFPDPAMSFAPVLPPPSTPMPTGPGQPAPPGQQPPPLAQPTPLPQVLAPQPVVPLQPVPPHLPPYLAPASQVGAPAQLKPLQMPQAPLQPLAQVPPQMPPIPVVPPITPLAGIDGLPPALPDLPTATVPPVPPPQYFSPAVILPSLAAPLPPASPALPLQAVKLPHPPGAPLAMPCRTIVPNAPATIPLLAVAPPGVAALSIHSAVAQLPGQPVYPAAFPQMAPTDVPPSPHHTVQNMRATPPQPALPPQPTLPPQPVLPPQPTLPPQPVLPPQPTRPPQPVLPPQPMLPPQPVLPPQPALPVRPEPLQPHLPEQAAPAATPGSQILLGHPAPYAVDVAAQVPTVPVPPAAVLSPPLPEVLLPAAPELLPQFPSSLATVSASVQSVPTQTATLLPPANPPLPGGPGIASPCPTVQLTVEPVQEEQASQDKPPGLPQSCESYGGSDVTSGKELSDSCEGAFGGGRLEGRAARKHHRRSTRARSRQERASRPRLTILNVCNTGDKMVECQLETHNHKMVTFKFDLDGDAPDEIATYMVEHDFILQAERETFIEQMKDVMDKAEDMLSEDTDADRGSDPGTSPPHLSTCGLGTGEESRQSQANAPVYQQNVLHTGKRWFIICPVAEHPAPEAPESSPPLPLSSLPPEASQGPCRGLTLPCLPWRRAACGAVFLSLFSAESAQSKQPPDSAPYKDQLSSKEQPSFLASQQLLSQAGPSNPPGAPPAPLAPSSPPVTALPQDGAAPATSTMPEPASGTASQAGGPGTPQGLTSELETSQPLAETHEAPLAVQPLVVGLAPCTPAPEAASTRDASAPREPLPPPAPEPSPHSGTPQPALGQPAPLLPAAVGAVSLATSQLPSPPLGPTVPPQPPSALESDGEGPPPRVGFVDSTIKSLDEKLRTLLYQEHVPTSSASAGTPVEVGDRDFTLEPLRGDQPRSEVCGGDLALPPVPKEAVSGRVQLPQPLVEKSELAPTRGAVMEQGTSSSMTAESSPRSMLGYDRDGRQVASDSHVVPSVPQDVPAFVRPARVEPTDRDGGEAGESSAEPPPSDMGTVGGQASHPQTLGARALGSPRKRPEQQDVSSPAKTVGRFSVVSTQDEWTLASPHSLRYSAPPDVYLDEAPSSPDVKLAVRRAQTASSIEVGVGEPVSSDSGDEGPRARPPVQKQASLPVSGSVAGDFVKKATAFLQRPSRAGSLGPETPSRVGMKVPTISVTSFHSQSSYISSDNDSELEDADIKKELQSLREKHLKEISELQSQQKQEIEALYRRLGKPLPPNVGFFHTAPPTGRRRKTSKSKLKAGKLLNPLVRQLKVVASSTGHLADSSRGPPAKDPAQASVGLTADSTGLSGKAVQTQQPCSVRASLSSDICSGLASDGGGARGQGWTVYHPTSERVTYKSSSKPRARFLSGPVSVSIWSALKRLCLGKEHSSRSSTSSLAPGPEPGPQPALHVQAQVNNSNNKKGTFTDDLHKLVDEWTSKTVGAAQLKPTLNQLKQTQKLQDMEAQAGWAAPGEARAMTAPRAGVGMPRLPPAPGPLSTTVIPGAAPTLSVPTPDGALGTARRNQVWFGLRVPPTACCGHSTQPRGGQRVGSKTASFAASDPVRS

As for `Cc1nc2cc3nc(-c4cccs4)cnc3cc2n1C`, the residual activity was determined as 45% in test [1]; 108% in test [2]; 75% in test [3]; 108% in [4]; 107% in [5]; 106% in [6]. Besides, the residual activity was 85% in [7]; 111% (inactive) in test [8]; 84% in test [9]; 117% (inactive) in test [10]; 94% in [11]; 124% (inactive) in test [12]. In addition, the residual activity turned out to be 71% in test [13]; 106% in [14]; 59% in test [15]; 135% in test [16]; 97% in test [17]; 102% in test [18]. For the same compound, the residual activity worked out at 97% in [19] and 95% in test [20].

On to `Cc1nc(-c2ccccc2)c(-c2ccncc2)o1`, for which the residual activity in test [1] turned out to be 53%; in test [2], 86%; in [3], 88%; in test [4], 118%; in [5], 112%; in test [6] it was 104%. Further, the residual activity was 104% in test [7]; 109% (inactive) in [8]; 103% in test [9]; 117% (inactive) in test [10]; 101% in test [11]; 104% (inactive) in [12]. The residual activity in test [13] amounted to 100%; in [14], 121%; in test [15] it was 99%; in [16], 127%; in test [17], 106%; in test [18] it was 94%. Moreover, the residual activity in test [19] was 60%; in test [20], 40%.

For `Cc1ccc(NC2=CC(=O)c3sc(C)nc3C2=O)cc1`, the residual activity in test [1] amounted to 93%; in test [2], 80%; in test [3], 83%; in [4] it was 101%; in test [5], 100%; in [6] it was 96%. For the same compound, the residual activity in test [7] is 100%; in [8] it was 89% (inactive); in test [9] it was 88%; in [10], 88% (inactive); in [11], 90%; in [12] it was 80% (inactive). Also, the residual activity in test [13] was 95%; in [14] it was 118%; in test [15], 105%; in test [16] it was 113%; in test [17], 95%; in test [18] it was 82%. Moreover, the residual activity in test [19] was determined as 84%; in test [20] it was 87%.

For the compound `COc1ccc(OC)c2c(=S)c3ccccc3[nH]c12`, the residual activity is 92% in test [1]; 84% in [2]; 86% in [3]; 100% in test [4]; 102% in [5]; 86% in test [6]. Besides, the residual activity in test [7] is 101%; in test [8], 91% (inactive); in [9], 86%; in test [10] it was 86% (inactive); in [11], 87%; in [12] it was 89% (inactive). Also, the residual activity was found to be 89% in test [13]; 100% in test [14]; 100% in [15]; 90% in [16]; 93% in test [17]; 90% in test [18]. Also, the residual activity was found to be 87% in [19] and 83% in test [20].

In the case of `CC(C)n1cnc2/c(=N/c3cccc(Cl)c3)nc(NCCO)[nH]c21`, the residual activity in [1] stood at 2%; in [2], 68%; in [3] it was 37%; in [4], 68%; in test [5], 31%; in [6], 42%. Besides, the residual activity was 11% in test [7]; 71% (inactive) in test [8]; 19% in [9]; 90% (inactive) in [10]; 52% in [11]; 88% (inactive) in test [12]. Further, the residual activity in test [13] stood at 57%; in [14], 27%; in test [15], 2%; in test [16], 98%; in test [17], 103%; in test [18], 93%. Moreover, the figures for the residual activity in test [19] and in [20] were 70% and 31%, respectively.

Turning to `O=C(Nc1cccc(Nc2nccc(Nc3cccc(C(F)(F)F)c3)n2)c1)C1CC1`, the residual activity in [1] was -5%; in test [2] it was 60%; in [3], 15%; in [4], 101%; in test [5] it was 88%; in [6] it was 97%. Moreover, the residual activity in [7] is 66%; in test [8], 93% (inactive); in test [9], 85%; in test [10], 104% (inactive); in test [11], 50%; in test [12] it was 90% (inactive). Also, the residual activity came out at 65% in test [13]; 56% in test [14]; 51% in test [15]; 113% in test [16]; 84% in test [17]; 49% in test [18]. In addition, the values for the residual activity in test [19] and in test [20] were 89% and 85%, respectively.
